# High-throughput results: PubChem, National Center for Advancing Translational Sciences (NCATS)
# FLuc counter = qHTS profiling assay for firefly luciferase inhibitor/activator using purifed enzyme and Km concentrations of substrates (counterscreen for miR-21 project); Potency, µM (top dose mostly 57.5 µM), for inactives: top-dose activity change, negative = inhibition, most hits filed as inhibitors; purified FLuc, Km substrates, luminescence inhibition; Luciferin 4-monooxygenase (Photinus pyralis), P08659; hit rate 6.9% among 360,000;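 also: plate controls were vehicle for no effect and reference inhibitor for full effect; nearly all actives have a fitted effect of over 55% in size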
# Target sequence (P08659 whole entry, looked up): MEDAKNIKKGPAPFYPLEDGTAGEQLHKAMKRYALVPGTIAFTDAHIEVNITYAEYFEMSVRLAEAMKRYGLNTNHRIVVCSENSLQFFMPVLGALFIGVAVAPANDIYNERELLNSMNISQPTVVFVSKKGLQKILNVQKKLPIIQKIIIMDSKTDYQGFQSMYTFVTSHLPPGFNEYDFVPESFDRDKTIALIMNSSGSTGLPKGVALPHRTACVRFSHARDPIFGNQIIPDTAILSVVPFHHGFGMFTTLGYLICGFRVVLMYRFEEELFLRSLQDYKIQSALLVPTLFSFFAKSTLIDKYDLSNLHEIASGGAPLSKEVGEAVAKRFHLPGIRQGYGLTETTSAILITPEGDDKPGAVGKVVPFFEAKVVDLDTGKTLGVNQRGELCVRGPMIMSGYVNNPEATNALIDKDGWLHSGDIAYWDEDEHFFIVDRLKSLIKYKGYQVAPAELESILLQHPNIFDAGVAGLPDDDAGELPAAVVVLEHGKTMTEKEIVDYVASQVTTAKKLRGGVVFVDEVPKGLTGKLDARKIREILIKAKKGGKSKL
#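 Biochemical qHTS of compounds, final roughly 60 µM downward over six points, against 10 nM purified firefly luciferase using Km concentrations of substrates (10 uM D-luciferin, 10 uM ATP) in Tris acetate pH 7.5 buffer; luminescence output.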
# Rab9 prom act = qHTS Assay for Rab9 Promoter Activators | Huh7 Rab9 promoter-luciferase reporter, luminescence, 24 h | Potency, µM (titrated, usually from 9.22 µM), inactives show at the highest dose activation, negative = inhibition, hits mostly activators | hit rate 2.8% among 320,000 | AID 485297, 2010; also: % of control where 0% means no effect; nearly all actives have a fitted effect of over 60% in size
#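 Quantitative HTS format; Huh7 Rab9-luciferase reporter cells (1500/well) receive compound 2 h post-plating, incubate 24 h at 37 °C, then get luciferase reagent for 10 min before luminescence reading.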
# ELG1 genotoxic = qHTS screen for small molecules that induce genotoxicity in human embryonic kidney (HEK293T) cells expressing luciferase-tagged ELG1; HEK293T ELG1-luciferase reporter, luminescence, 16 h; hit rate 1.3% among 330,000; Potency, µM (doses to about 46 µM), inactives show at the highest dose activity change, positive = activation, actives largely listed as activators; also: % of control where 0% means no effect; nearly all actives have a fitted effect of over 60% in size
#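 Genotoxicity was scored as increased ELG1-luciferase reporter signal, measured by ONE-Glo luminescence (30 min, room temperature). Compound or vehicle exposure of the HEK293T reporter cells lasted 16 hr at 37°C.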
# NPC1 promoter act = qHTS Assay for NPC1 Promoter Activators; Huh7 NPC1 promoter luciferase reporter, 24 h; Potency, µM (highest dose often 9.22 µM), without a hit: at the top dose activation, usual class: activators; hit rate 2.4% among 320,000; AID 485313, 2010; also: % of control where 0% means no effect; nearly all actives have a fitted effect of over 60% in size
#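 In 1536-well qHTS, Huh7 cells harboring an NPC1 promoter–luciferase construct received compound for 24 h; activation was quantified by luminescence following luciferase reagent addition.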
# SMN2 splice up = qHTS Assay for Enhancers of SMN2 Splice Variant Expression. HEK293 SMN2-luciferase splicing reporter, luminescence, 30-36 h. Potency, µM (doses to about 46.1 µM), for the others: top-dose activity change, positive = activation, hits mostly activators. hit rate 2.8% among 210,000. AID 1458, 2008; also: % of control where 0% means no effect; nearly all actives have a fitted effect of over 55% in size
#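 HEK293 cells carry an SMN2 minigene-luciferase reporter in which exon 7 inclusion puts luciferase in frame. Cells were seeded at 2000 cells/well, attached for 10-12 hours, then exposed to compounds for 30-36 hours at 37C before ONE-Glo luminescence.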
# ELG1 DNA repair = qHTS screen for small molecules that inhibit ELG1-dependent DNA repair in human embryonic kidney (HEK293T) cells expressing luciferase-tagged ELG1. HEK293T ELG1-luciferase reporter, luminescence, 16 h; DNA damage induced by 5-fluorouridine. Potency, µM (doses to about 46.1 µM), for inactives: at the top dose activity change, negative = inhibition, hits mostly inhibitors. hit rate 2.3% among 330,000. AID 504467, 2011; also: % is scaled to controls: 0 for no effect and ±100 for the full control effect; nearly all actives have a fitted effect of over 55% in size
#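 Step one: seed 2,000 cells per well. Step two: pin-transfer compound or DMSO alongside 5-fluorouridine. Step three: incubate 16 hr, 37 °C, 5% CO2. Step four: add ONE-Glo, wait 30 min, read luminescence.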
# * marks the source's active call; other numbers are inactive results; ? = inconclusive; . = no result given; ! = not active in a repeat; [ ] = dose if it differs, or a comment. This is a sample that favours compounds with a hit; in the whole collection about 9.4% have one here. Calls follow the shape of the dose curve; as a rule, active = well fitted curve in the direction sought with a large enough effect; inconclusive = small, poorly fitted or top-dose-only effect, or another doubt; inactive = no such curve, though single readings can be large; an effect the other way counts as inactive or inconclusive. Potency is read from the fitted curve at half-maximal effect.
SMILES,FLuc counter,Rab9 prom act,ELG1 genotoxic,NPC1 promoter act,SMN2 splice up,ELG1 DNA repair
COc1ccc(N2CC(O)=C(c3nc4ccccc4s3)C2=N)cc1,-2%,17%,?,12%,9%,0%
COc1ccc(C(=O)CCNc2ccc3c(c2)OCCO3)cc1,13µM*,24%,-4%,?,10%,?
O=C(CSc1nc2ccccc2nc1SCC(=O)N1CCCCC1)N1CCCCC1,-26%,4%,-8%,2%,.,16µM*
COc1ccccc1OCc1cc(C(=O)N2CCN(C)C(c3ccccc3)C2)no1 (centres undefined),9.5µM*,2µM*,?,4µM*,.,?
Cc1cccc(CCNc2nc3ccc(C)cc3n3cnnc23)c1,17µM*,14%[1.84 µM],?,?,.,?
Cn1c2ccccc2c(=O)c2cc(C#Cc3ccc(N)cc3)ccc21,6µM*,?,6%,?,.,?
COc1ccccc1CNC(=O)C1CCN(S(=O)(=O)c2ccc3c(c2)CCCN3C(C)=O)CC1,-3%,.,.,.,.,.
CC(=O)NS(=O)(=O)c1ccc(NC(=O)c2ccc3c(c2)NC(=O)CS3)cc1,.,.,3%,.,.,11%
Cc1ccsc1CCN1C(=O)N(c2ccccc2)C(=O)C1CC(=O)Nc1ccc(F)cc1 (centres undefined),3%,.,.,.,18%,.
CCC(=O)N1CCc2cc(S(=O)(=O)NC(CC(C)C)C(=O)Nc3cccc(C)c3C)ccc21 (centres undefined),1%,.,.,.,-10%,.
CCN1/C(=C/C=C/c2oc3ccc(-c4ccccc4)cc3[n+]2CC)Oc2ccc(-c3ccccc3)cc21,?,-73%,-13%,-44%,.,12µM*
CCOC(=O)N=Nc1c(O)n(CC(=O)OC)c2ccccc12,-8%,-4%,0%,-5%,.,0%
COc1ccccc1CNC(=O)CSc1ncc(S(=O)(=O)c2ccc(C)c(Cl)c2)c(=O)[nH]1,13µM*,.,.,.,.,.
Cc1occc1C(=O)Nc1ccc2c(c1)CCC2,9.5µM*,4µM*,18µM*,3.5µM*,11µM*,?
Cc1ccccc1NC(=O)C(C)Sc1nnc(-c2ccncc2)n1CC1CCCO1 (centres undefined),2%,0%,2%,1%,.,8%
CCCOC(=O)c1ccc(-c2ccc(C=O)o2)cc1,13µM*,?,?,?,1.3µM*,?
CC(C)C(=O)Nc1ccc(Sc2ccc(F)cc2)cc1,1%,-1%,0%,-3%,-8%,10%
CC(C)NC(=S)N/N=C1\CCCCc2ccccc21,1%,-4%,-1%,-1%,-6%,?
Cc1csc2nc(COC(=O)c3cccc(NC(=O)COc4ccccc4Cl)c3)cc(=O)n12,1.2µM*,.,.,.,.,.
C#CCn1c(S(=O)(=O)Cc2ccc(C)cc2)nc(-c2ccccc2)c1-c1ccccc1,3%,0%,-11%,-5%,30%,22%
CC(=O)N1CCN(c2ccc(NCc3ccccc3)cc2)CC1,-3%,15%,-2%,4%,-25%,3%
COc1ccc(NC(=O)C2CCN(S(=O)(=O)c3ccc4c(c3)CCCC(=O)N4)CC2)c(OC)c1,-8%,.,.,.,.,.
Cc1nc(N2CCN(S(=O)(=O)c3ccccc3C#N)CC2)c2c(-c3cccs3)csc2n1,2%,0%,-14%,-8%,-63%,18µM*
COC(=O)[C@]1(C)N[C@H](CN(C)C(=O)Nc2ccc(OC)cc2)[C@@H]2C(=O)N(Cc3ccccc3)C(=O)[C@@H]21,.,.,3%,.,.,9%
COc1ccc(Nc2ccncc2[N+](=O)[O-])cc1,-5%,-5%,-10%,0%,-21%,5.8µM*
SMILES,FLuc counter,Rab9 prom act,ELG1 genotoxic,NPC1 promoter act,SMN2 splice up,ELG1 DNA repair
CN1c2ccccc2C(=O)/C(=C\Nc2ccc(F)cc2)S1(=O)=O,12µM*,-1%,-2%,-6%,.,-9%
COc1ccc(-c2cc3nc(C)cc(C)n3n2)cc1,7.6µM*,3.5µM*,?,3.2µM*,10µM*,?
COc1ccc(CCNC(=O)Cc2c(C)c3c(cc(C)c4c(C)coc43)oc2=O)cc1OC,-9%,.,.,.,-7%,.
O=C(O)c1cccc(-n2cccc2/C=C2/NC(=O)N(c3ccc(Cl)cc3)C2=O)c1,27µM*,-2%,2%,3%,18%,16%
Cc1ccc(CSc2nc3cccnc3n2Cc2ccc(C(=O)NCCc3cccs3)cc2)cc1,0.43µM*,.,.,.,.,.
COc1ccc(N2C(=S)NC3N2C(=S)NC3(C)c2ccccc2)cc1 (centres undefined),?,4µM*,?,29%,?,0%
Cc1cc(S(=O)(=O)NCCc2csc(-c3cccc(F)c3)n2)ccc1F,-12%,.,.,.,.,.
Cc1ccc(C)c(CN2C(=O)c3ccccc3Sc3ccc(C(=O)NC4CCCC4)cc32)c1,-2%,.,.,.,.,.
COc1ccc(-c2cn3cc(C)ccc3n2)cc1F,0.24µM*,0.35µM*,?,0.35µM*,0.56µM*,?
Cc1nc2sc3c(c2c2nnc(SCC(=O)NCc4ccco4)n12)CCCC3,?,0%,-1%,-3%,-12%,?
O=C(N/C=C/c1ccco1)Nc1cccc(Cl)c1,27µM*,19%,-1%,16%,.,25%
C(=N\N1CCOCC1)/c1nc(-c2ccccc2)n2ccccc12,-4%,9%,3%,1%,4%,-2%
O=C(Nc1ccc(N2CCN(C(=O)c3ccccc3)CC2)c(Cl)c1)c1ccc(Br)o1,-1%,-9%,-7%,-4%,-42%,12µM*
c1ccc(-n2cnc3cc(NCc4cccs4)ccc32)cc1,2.1µM*,1µM*,?,?,17%,?
COC(=O)c1ccc(NC(=O)CCOc2ccccc2)cc1,-14%,-2%,16%,-3%,4%,17%
COc1ccccc1-c1nnc(NC(=O)C(C)Sc2nncn2C)s1 (centres undefined),19µM*,14%,12%,3%,-38%,?
Cc1ccc(CSc2nnc(SCC(=O)N/N=C/c3c[nH]c4ccccc34)s2)cc1,?,14%,?,0%,-40%,?
COC(=O)CC1[C@@]2(C)C[C@@]34OC5(C)OC6(CC[C@@]7(C)C(c8ccoc8)OC(=O)C(C(C)=O)C7[C@]6(O5)C(O)[C@@]3(O)C2O)[C@]14C (some centres undefined),.,.,.,.,-6%,.
